Compound activity from PubChem.
Rows were chosen to be rich in hits. Some 4% of all compounds tested hit in one or more screens of this group.
VHR inh abs: blocks human VHR1 dual specificity phosphatase; actives 0.52% (n = 290,000); P51452; inhibition, % at 13.3 µM; recombinant VHR phosphatase, pNPP absorbance; in the data active = inhibition above about 50%
Anthrax LF inh2: blocks Bacillus anthracis lethal factor protease | AID 588501 | inhibition, % at 10 µM | P15917 | multiplex microsphere protease cleavage assay, LF | actives 0.12% (n = 360,000); also: plate controls were buffer without enzyme for full effect and enzyme alone for no effect
Autofluor counter: counter-screen for toxin protease inhibitors: compound fluorescence | compound autofluorescence counterscreen, microsphere flow cytometry; hits give high values | fluorescence intensity (no concentration beside the values) | actives 3.1% (n = 360,000); in the data active = fluorescence intensity above about 16000; inconclusive = no clear call, values can overlap the other calls
BoNT-A LC inh2: blocks Botulinum neurotoxin A light chain protease; multiplex microsphere protease substrate cleavage, flow cytometry; inhibition, % at 10 µM; actives 0.17% (n = 360,000); AID 588499; also: plate controls were buffer without enzyme for full effect and enzyme alone for no effect
BoNT F protease: inhibitors of Botulinum neurotoxin F light chain protease. actives 0.22% (n = 360,000). Multiplex microsphere protease cleavage assay, flow cytometry. inhibition, % at 10 µM; in the data active = inhibition above about 35%, passing the limit was not always enough; inconclusive = no clear call, values can overlap the other calls; also: plate controls were buffer without enzyme for full effect and enzyme alone for no effect
MazEF act: activators of E. coli MazEF toxin-antitoxin RNase; P0AE70; FAM/BHQ RNA-DNA oligo cleavage fluorescence, 5 h; activation, % at 20 µM; actives 0.32% (n = 350,000); in the data active = activation above about 50%
An asterisk follows results filed as active; ? = inconclusive; . = not tested or not shown. Rule as the data show it, unless noted: active = inhibition above about 30%; inconclusive = no clear call, values can overlap the other calls; inactive = below that.

SMILES	VHR inh abs	Anthrax LF inh2	Autofluor counter	BoNT-A LC inh2	BoNT F protease	MazEF act
CCOC(=O)C1=C(C)C(c2ccccc2)NC(=S)N1 (stereo not given)	10.5	-1.3	18384*	2.8	1.3	-0.2
O=C(Nc1cccc(S(=O)(=O)N2CCOCC2)c1)c1cccc(S(=O)(=O)N2CCCC2)c1	.	-3.8	5521	-1.1	-5.3	2.2
CCN(CC)C(=O)Oc1ccccc1NC(C)=O	5.6	-0.5	20729*	?	-3.7	2.4
CCc1ccc(S(=O)(=O)Nc2c(NC3CCCCC3)c3ccccc3oc2=O)cc1	56.7*	-2.3	6379	-1.3	1.0	-1.3
COc1ccc(-c2nnc(SCC(=O)NCc3ccco3)o2)cc1	43.7	-5.3	11192	-5.1	-34.1	-0.4
Cc1cc(C)n(CC(C)NCc2cn[nH]c2-c2cccc3ccccc23)n1 (stereo not given)	0.4	1.3	4538	-0.4	-1.6	7.3
O=C(O)c1ccc(-c2ccccc2)[nH]1	18.2	-4.2	22282*	1.8	-0.5	2.1
C/C=C/c1c(F)c(F)c(Oc2ccc(C(=O)O)cc2)c(F)c1F	6.4	-7.0	21781*	2.9	2.3	1.6
O=C(CC1C(=O)NCCN1Cc1cccc(C(F)(F)F)c1)NCCc1cnccn1 (stereo not given)	20.2	-2.1	5730	0.6	-1.2	-4.9
Cc1ccccc1-c1noc(C23CC4CC(CC(C4)C2)C3)n1	30.5	-5.7	21714*	-2.4	-6.4	-8.1
Cc1cc(C(=O)COC(=O)c2cnccn2)c(C)n1-c1ccc(Br)cc1	.	-1.7	3518	-0.8	-11.3	-4.4
CCOc1cc(/C=C2\C(=O)N(c3cccc(C(=O)O)c3)N=C2C(F)(F)F)ccc1OCC(=O)Nc1ccccc1OC	-13.3	.	.	.	.	.
Cc1ccc(C)c2[nH]c(=O)c(CN(Cc3ccco3)S(=O)(=O)c3ccc4c(c3)OCCO4)cc12	-4.6	-2.1	22529*	3.1	5.0	-2.9
CC(C)N(Cc1nc(-c2ccccc2)no1)C(=O)C1CCCCC1	-12.9	-4.7	23062*	0.1	0.0	-1.0
COc1ccc(OCC(O)CN2CCOCC2)cc1 (stereo not given)	4.1	7.6	4005	-4.6	?	4.9
C=CCn1c(O)c(N=Nc2ccccc2O)c2ccccc21	.	-7.0	4292	-0.5	-9.5	310.8*
Cn1c(NC(=O)c2ccc(Cl)cc2Cl)cc(=O)n(C)c1=O	29.2	-0.8	5550	-0.3	-0.8	11.1
COc1ccccc1OCC(=O)O	7.0	-4.2	3355	-0.9	-19.3	-3.4
CCc1ccc(CNC(=O)C2CCCN(c3nnc(C)c4c(C)n(-c5ccccc5)nc34)C2)cc1 (stereo not given)	6.5	4.0	20786*	0.2	29.8	11.6
Cc1cc(C(=O)N/N=C/c2cc(Cl)cc([N+](=O)[O-])c2O)c2ccccc2n1	1.3	0.5	2513	0.4	-5.9	5.0
C#CCSc1nc2sc3c(c2c(=O)n1C)CCC3	58.2*	1.6	3179	-0.9	7.9	-20.0
Cc1oc(-c2cccc(Cl)c2)nc1CN1CCC(C(=O)NCc2cccnc2)CC1	13.1	-6.2	22980*	0.9	-2.5	4.7
CCc1ccc(CN2CCN(c3ncccn3)CC2)cc1	-15.7	7.6	3994	-1.3	44.4*	-3.9
Cc1cc(C)nc(N2CCC(C(=O)Nc3nnc(C)s3)CC2)n1	0.3	-12.5	18862*	?	2.1	-3.8
COc1ccc(/C=C/C(=O)c2ccncc2)c2ccccc12	17.7	20.9	2665	44.9*	5.8	-5.1
SMILES	VHR inh abs	Anthrax LF inh2	Autofluor counter	BoNT-A LC inh2	BoNT F protease	MazEF act
COc1ccc(C2C(=O)N(C3CCCCC3)CC(=O)N2Cc2ccco2)cc1 (stereo not given)	-12.4	-5.2	20572*	?	2.7	3.3
O=c1c2sccc2nc(SCc2cc(=O)n3ccccc3n2)n1Cc1ccccn1	5.9	.	.	.	.	.
Cc1cc(OC(=O)C2CC2)c([N+](=O)[O-])c(=O)[nH]1	3.6	0.4	2458	-0.8	-5.2	-1.3
CCc1ccc(NC(=O)N(CCN2CCOCC2)Cc2ccc3c(c2)CCCN3CC)cc1	7.6	-8.2	8466	-0.4	-24.5	-10.4
CCN=C1SC(CC(=O)NC2CCCCC2)C(=O)N1CC (stereo not given)	-12.0	-0.4	20571*	?	-3.2	1.2
O=C(c1cc2ccccc2[nH]1)N1O[C@@H]2C=C[C@H]1C2	.	-7.5	3933	0.1	-7.5	9.8
Cc1c(C(=O)N2CCN(CCc3ccccc3)CC2)oc2ccccc12	-5.7	-3.2	24130*	0.5	-4.3	-4.1
Cc1ccc2c(c1)N(CCC(=O)NCc1ccco1)C(=O)CO2	-19.1	-1.0	22695*	-1.7	-5.2	4.9
Cc1ccc(-n2nnnc2SCC(N)=O)c(C)c1	-6.0	-1.7	11521	-0.9	-6.6	-0.6
O=C(Nc1ccccc1C(=O)Nc1ccccn1)c1ccccc1F	-0.5	11.4	4072	0.8	45.0*	5.3
COC(=O)c1ccc(/C=C/C(=O)c2ccc(OC)c(OC)c2)cc1	13.7	-9.7	3525	-0.8	-12.4	0.1
CC(=O)Nc1ccccc1OC(=O)N(C)C	14.0	0.7	15505	2.4	3.5	2.0
Cc1cccc(NC(=O)c2cc(-c3ccccn3)nc3ccccc23)c1C	48.4	-2.3	4540	-1.2	-1.1	16.0
COc1cccc(CNCc2ccc(OC)cc2OC)c1	55.7*	5.1	4115	-0.2	?	13.3
CN(CC(=O)O/N=C(\N)c1ccccn1)S(=O)(=O)c1ccc(Br)cc1	8.4	-1.1	8237	-0.8	-8.8	-11.7
CCOCN(C(=O)Cn1c(CO)nc2ccccc21)c1c(C)cccc1CC	-3.7	-2.4	21035*	-0.8	-1.9	0.0
Brc1c(CSc2nncn2-c2ccccc2)nc2sccn12	21.4	-5.5	19506*	3.2	4.9	3.8
COc1ccc(OC)c(-c2cc(C(=O)NCc3ccco3)no2)c1	3.8	-5.5	8033	-0.5	-0.6	1.7
CC(=NCCCN1CCOCC1)c1c(O)[nH]c(=O)[nH]c1=O	39.2	-3.0	20875*	4.1	6.2	3.4
Cc1ccc(CN(C)C(=O)c2ccc(S(=O)(=O)N(C)c3ccccc3)cc2)o1	.	1.1	6153	0.0	5.3	6.6
Cc1nc(Cl)sc1C(=O)Nc1cccc(Cl)c1C	-9.9	1.1	2626	0.0	-3.8	3.7
CC[C@@H](CCC=C(C)C)C(=O)N(Cc1ccccc1)c1ccccc1	.	6.2	3108	-0.4	-2.1	2.6
COCCC1CCCCN1C(=O)c1cc(COc2ccc(-n3cncn3)cc2)on1 (stereo not given)	10.1	-43.9	35235*	-170.1	-303.4	-4.3
O=S1(=O)CC/C(=N\O)c2ccccc21	17.8	-0.2	23882*	?	-5.8	-2.4
